The panel holds about 83,000 compounds, 20% with a hit somewhere; the sample as a whole holds those more often.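 Each cell line was grown in a 96-well plate and treated with one concentration of compound for 48 hours. Values below 10 were considered active.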 A number with no mark means an inactive call. The source made the active and inactive calls.

In one assay the test system is SF-268 CNS. Description: NCI-60 one-dose screen, 48 h (100 = growth as untreated, 0 = no growth, -100 = all killed). The conditions noted are these: 10 µM unless noted.
For the compound `Cc1sc2c(c1C)C(c1ccc(Cl)cc1)=N[C@@H](CC(=O)NCCCCCNC(=O)COc1ccc(C3CCC(=O)NC3=O)cc1)c1nnc(C)n1-2` (stereo partly drawn), the growth is 65.4%.

As to `N/C(=N\c1nc2ccccc2s1)NC(=O)Nc1ccc(Cl)cc1Cl`, the growth was -2.76% (active).

As to `CC1=C(C#N)C2=NNCC(c3ccccc3)=NN2C(c2ccccc2)=C1`, the growth was 134%.

In a further assay the test system is SF-295 CNS. Described as above. The conditions noted are these: 10 µM unless noted.
As for `CCCSc1nc(Nc2ccc(S(N)(=O)=O)cc2)c(C#N)c(-c2ccc(Cl)cc2)n1`, the growth was 1.43% (active).

As to `CCCCSc1nc(Nc2ccc(S(N)(=O)=O)cc2)c(C#N)c(-c2ccc(Cl)cc2)n1`, the growth is 8.15% (active).

With `Cn1cc(-c2cc3nc(-c4cn(C)c5ncccc45)cc(N)n3n2)c2ccccc21`, the growth is -30.6% (active).

For the compound `Cc1ccc(C2=NN(c3nc(-c4cc5ccccc5oc4=O)cs3)C(c3ccc(C)cc3)C2)cc1` (stereo not drawn), the growth is 99.6%.

As for `Cc1ccc2c(c1)nc(-c1ccccc1)n2CC(=O)N=Nc1c(O)[nH]c2ccc(Br)cc12`, the growth was -80.6% (active).

For the compound `O=C(Cn1nc(-c2ccccc2)ccc1=O)N/N=C/c1ccc(N2CCOCC2)cc1`, the growth is 88.8%.

As for `O=C(NN1C(=O)/C(=C/C=C/c2ccc([N+](=O)[O-])o2)SC1=S)c1ccc(Cl)cc1`, the growth is -91.9% (active).

As for `CCCCSc1nc(Nc2ccc(S(N)(=O)=O)cc2)c(C#N)c(-c2cc(OC)c(OC)c(OC)c2)n1`, the growth was 24.2%.

Turning to `COc1cc2c3c(n(CCCN4CCC[C@@H]4CO)c(=O)c2cc1OC)-c1cc2c(cc1C3=O)OCO2`, the growth is -86% (active).

With `Cn1cc(-c2cc(N)n3nc(-c4cn(C)c5ncc(Br)cc45)cc3n2)c2cc(Br)cnc21`, the growth is -63.5% (active).

Source of the values: PubChem BioAssay (NCI).
